Assay [1] can be described thus: NCI Yeast Anticancer Drug Screen. Data for the rad50 strain (AID 155).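 Also: 0% = growth of vehicle-only cultures of the same strain.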 To be noted: S. cerevisiae rad50 strain growth inhibition, stronger effect = higher value. Put shortly:
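Relative growth inhibition (compound vs vehicle) was measured in yeast with a defined repair-gene alteration.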

Assay [2] in a line: NCI Yeast Anticancer Drug Screen. Data for the mec2-1 strain (AID 157). Conditions: S. cerevisiae mec2-1 strain, stronger effect = higher value. In short, it runs like this:
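Growth inhibition is read against vehicle-treated controls after compound exposure of the mec2-1 yeast strain, which is defective in DNA damage repair or cell cycle control.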

A short description of assay [3]: NCI Yeast Anticancer Drug Screen. Data for the sgs1 mgt1 strain (AID 161).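 Also: 0% = growth of cultures given vehicle only.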 To be noted: S. cerevisiae sgs1 mgt1 strain, stronger effect = higher value. Put shortly:
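Percent growth inhibition was derived by comparing compound-exposed mutant yeast with vehicle-exposed cultures. The strain carries alterations in DNA damage repair.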

Assay [4] in a line: NCI Yeast Anticancer Drug Screen. Data for the cln2 rad14 strain (AID 165).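 Also: 0% = growth equal to vehicle treated cultures.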 Conditions: S. cerevisiae cln2 rad14 strain, stronger effect = higher value. Put shortly:
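Growth inhibition, relative to vehicle-treated controls, is the read-out. The test organism is a yeast strain with defined genetic alterations, cln2 rad14.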

The nature of assay [5]: NCI Yeast Anticancer Drug Screen. Data for the bub3 strain (AID 167). Conditions: S. cerevisiae bub3 mutant strain, stronger effect = higher value. In short, it runs like this: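 Screening used yeast with an engineered genetic alteration affecting cell cycle control. Compound-exposed cultures were compared with vehicle cultures, and reduced growth was taken as inhibition.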
Assay [6] is described as follows: NCI Yeast Anticancer Drug Screen. Data for the mlh1 rad18 strain (AID 175). Conditions: S. cerevisiae mlh1 rad18 strain growth inhibition, stronger effect = higher value. Put shortly: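 Cells of a genetically altered yeast strain, deficient in DNA damage repair, were treated with compound. Their growth was then compared with that of vehicle-treated cultures to give inhibition.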

Setting [7] is: at 5.0 µM (retest, dose inferred, filed as 0.5).
Where [8] appears, read: at 50.0 µM (retest, dose inferred, filed as 5.0).

This is part of a sample that, as a whole, favours compounds with a hit. Of some 79,000 tested, about 15% had one in any assay. Unmarked numbers belong to inactive results. Active and inactive are the calls of the source. Rule as the data show it: active = growth inhibition above about 70%; inactive = the rest.

Regarding `COC(=O)C1=C(C)N2CCSC2(C)C(C(=O)OC)C1c1cccc(Cl)c1` (configuration not stated), the growth inhibition was -21% in assay [1] (setting [7]); 85% (active) in assay [1] (setting [8]); 80.3% (active) in assay [1] (at 50.0 µM); 4% in assay [2] (setting [7]); 77% (active) in assay [2] (setting [8]); 79.5% (active) in assay [2] (at 50.0 µM). The growth inhibition in assay [3] (setting [7]) was 0%; in assay [3] (setting [8]), 84% (active); in assay [3] (at 50.0 µM) it was 82.3% (active); in assay [4] (setting [7]) it was 17%; in assay [4] (setting [8]), 66%; in assay [4] (at 50.0 µM), 69.1%. Moreover, the growth inhibition in assay [5] (setting [7]) is 13%; in assay [5] (setting [8]), 89% (active); in assay [5] (at 50.0 µM), 81.5% (active); in assay [6] (setting [7]) it was 6%; in assay [6] (setting [8]), 90% (active); in assay [6] (at 50.0 µM), 73.2% (active).

As to `CC1C2C=CC1C(c1c3ccc(=O)c(O)c-3oc3c(O)c(O)ccc13)C2C(=O)O` (configuration not stated), the growth inhibition in assay [1] (setting [7]) was 11%; in assay [1] (setting [8]), 33%; in assay [1] (at 50.0 µM) it was 17%; in assay [2] (setting [7]), -1%; in assay [2] (setting [8]), 10%; in assay [2] (at 50.0 µM), 47.8%. Besides, the growth inhibition in assay [3] (setting [7]) is 2%; in assay [3] (setting [8]) it was 33%; in assay [3] (at 50.0 µM), 53%; in assay [4] (setting [7]) it was -23%; in assay [4] (setting [8]), 0%; in assay [4] (at 50.0 µM) it was -35.2%. Further, the growth inhibition in assay [5] (setting [7]) is 9%; in assay [5] (setting [8]), 37%; in assay [5] (at 50.0 µM), -8.35%; in assay [6] (setting [7]) it was 7%; in assay [6] (setting [8]), 35%; in assay [6] (at 50.0 µM), 8.3%.

As for `CC/C(=C/c1ccc2c(c1)OCO2)[N+](=O)[O-]`, the growth inhibition is 89% (active) in assay [1] (setting [7]); 99% (active) in assay [1] (setting [8]); 99.3% (active) in assay [1] (at 50.0 µM); 59% in assay [2] (setting [7]); 99% (active) in assay [2] (setting [8]); 99.8% (active) in assay [2] (at 50.0 µM). The growth inhibition in assay [3] (setting [7]) was 68%; in assay [3] (setting [8]) it was 99% (active); in assay [3] (at 50.0 µM) it was 99.7% (active); in assay [4] (setting [7]), 28%; in assay [4] (setting [8]) it was 100% (active); in assay [4] (at 50.0 µM), 99.1% (active). In addition, the growth inhibition is 83% (active) in assay [5] (setting [7]); 99% (active) in assay [5] (setting [8]); 98.5% (active) in assay [5] (at 50.0 µM); 66% in assay [6] (setting [7]); 99% (active) in assay [6] (setting [8]); 99.4% (active) in assay [6] (at 50.0 µM).

With `CN(C)CC(Cl)CCl` (configuration not stated), the growth inhibition in assay [1] (setting [7]) is 19%; in assay [1] (setting [8]), 86% (active); in assay [1] (at 50.0 µM), 88.9% (active); in assay [2] (setting [7]) it was -1%; in assay [2] (setting [8]) it was 71% (active); in assay [2] (at 50.0 µM), 80.2% (active). Further, the growth inhibition is 14% in assay [3] (setting [7]); 75% (active) in assay [3] (setting [8]); 43.5% in assay [3] (at 50.0 µM); -4% in assay [4] (setting [7]); 64% in assay [4] (setting [8]); 55.9% in assay [4] (at 50.0 µM). Further, the growth inhibition was -8% in assay [5] (setting [7]); 8% in assay [5] (setting [8]); 9.25% in assay [5] (at 50.0 µM); 15% in assay [6] (setting [7]); 82% (active) in assay [6] (setting [8]); 49.5% in assay [6] (at 50.0 µM).

Regarding `[O-][n+]1onc2ccccc21`, the growth inhibition in assay [1] (setting [7]) was 47%; in assay [1] (setting [8]), 99% (active); in assay [1] (at 50.0 µM), 98.3% (active); in assay [2] (setting [7]) it was 30%; in assay [2] (setting [8]) it was 99% (active); in assay [2] (at 50.0 µM) it was 52%. In addition, the growth inhibition in assay [3] (setting [7]) is 29%; in assay [3] (setting [8]), 99% (active); in assay [3] (at 50.0 µM), 49.9%; in assay [4] (setting [7]), 34%; in assay [4] (setting [8]), 99% (active); in assay [4] (at 50.0 µM), 97.7% (active). For the same compound, the growth inhibition in assay [5] (setting [7]) was 38%; in assay [5] (setting [8]), 99% (active); in assay [5] (at 50.0 µM), 46.7%; in assay [6] (setting [7]), 63%; in assay [6] (setting [8]) it was 99% (active); in assay [6] (at 50.0 µM), 98.2% (active).

As for `ClCCN(CCCl)c1ccc(C2N(Cc3ccc(N(CCCl)CCCl)cc3Cl)CCCN2Cc2ccc(N(CCCl)CCCl)cc2Cl)cc1`, the growth inhibition in assay [1] (setting [7]) was 2%; in assay [1] (setting [8]), 99% (active); in assay [1] (at 50.0 µM), 96.2% (active); in assay [2] (setting [7]), -3%; in assay [2] (setting [8]) it was 99% (active); in assay [2] (at 50.0 µM), 98.8% (active). For the same compound, the growth inhibition is -1% in assay [3] (setting [7]); 99% (active) in assay [3] (setting [8]); 97.5% (active) in assay [3] (at 50.0 µM); -7% in assay [4] (setting [7]); 99% (active) in assay [4] (setting [8]); 22.1% in assay [4] (at 50.0 µM). Also, the growth inhibition is 1% in assay [5] (setting [7]); 99% (active) in assay [5] (setting [8]); 37% in assay [5] (at 50.0 µM); 9% in assay [6] (setting [7]); 99% (active) in assay [6] (setting [8]); 98.2% (active) in assay [6] (at 50.0 µM).

With `COc1cc(OC)c(OC)cc1/C=C/[N+](=O)[O-]`, the growth inhibition in assay [1] (setting [7]) was 35%; in assay [1] (setting [8]), 64%; in assay [1] (at 50.0 µM) it was 85.9% (active); in assay [2] (setting [7]) it was 24%; in assay [2] (setting [8]), 85% (active); in assay [2] (at 50.0 µM), 90.9% (active). Moreover, the growth inhibition in assay [3] (setting [7]) is 46%; in assay [3] (setting [8]) it was 85% (active); in assay [3] (at 50.0 µM) it was 90.8% (active); in assay [4] (setting [7]), 9%; in assay [4] (setting [8]) it was 39%; in assay [4] (at 50.0 µM), 77.8% (active). Further, the growth inhibition is 12% in assay [5] (setting [7]); 67% in assay [5] (setting [8]); 94.8% (active) in assay [5] (at 50.0 µM); 71% (active) in assay [6] (setting [7]); 91% (active) in assay [6] (setting [8]); 92% (active) in assay [6] (at 50.0 µM).

Regarding `CCOP(=O)(OCC)/C(C#N)=C/c1ccccc1Cl`, the growth inhibition in assay [1] (setting [7]) is 17%; in assay [1] (setting [8]), 74% (active); in assay [1] (at 50.0 µM), 82.5% (active); in assay [2] (setting [7]), -7%; in assay [2] (setting [8]), 62%; in assay [2] (at 50.0 µM), 72.8% (active). The growth inhibition in assay [3] (setting [7]) was 2%; in assay [3] (setting [8]), 65%; in assay [3] (at 50.0 µM) it was 79.8% (active); in assay [4] (setting [7]), 10%; in assay [4] (setting [8]), 55%; in assay [4] (at 50.0 µM) it was 64.8%. Further, the growth inhibition in assay [5] (setting [7]) is 0%; in assay [5] (setting [8]), 74% (active); in assay [5] (at 50.0 µM) it was 72.7% (active); in assay [6] (setting [7]), -2%; in assay [6] (setting [8]) it was 77% (active); in assay [6] (at 50.0 µM), 81.8% (active).

As to `CC1=[N+](Cc2cc(C)cc(C)c2O)CCCC1`, the growth inhibition in assay [1] (setting [7]) was -5%; in assay [1] (setting [8]), 4%; in assay [1] (at 50.0 µM) it was -5.5%; in assay [2] (setting [7]) it was -8%; in assay [2] (setting [8]), -9%; in assay [2] (at 50.0 µM), -7.45%. Also, the growth inhibition is -5% in assay [3] (setting [7]); -57% in assay [3] (setting [8]); 41.2% in assay [3] (at 50.0 µM); -2% in assay [4] (setting [7]); -4% in assay [4] (setting [8]); -3% in assay [4] (at 50.0 µM). Further, the growth inhibition in assay [5] (setting [7]) was -8%; in assay [5] (setting [8]), -1%; in assay [5] (at 50.0 µM) it was 1.2%; in assay [6] (setting [7]) it was -13%; in assay [6] (setting [8]) it was -8%; in assay [6] (at 50.0 µM) it was -24.7%.
